Laboratory results as given in PubChem BioAssay (Tox21).
Records with an inconclusive call do not appear. The source made the active and inactive calls. Unless noted, calls follow the shape of the full dose curve.

Key:
[1] = Nuclear factor erythroid 2-related factor 2/antioxidant responsive element (Nrf2/ARE) small molecule agonists: qHTS cell viability counter screen in human keratinocytes (AID 1919968; active = well fitted curve in the direction sought with a large enough effect in the repeat runs; an effect the other way counts as inactive or inconclusive; also: nearly all actives have a fitted effect of over 55% in size; also: potency is read from the fitted curve at half-maximal effect)
Summary of the method: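 Parallel cytotoxicity read: KeratinoSens HaCaT cells, compound treatment 23 h, viability by CellTiter-Fluor fluorescence 1 h post-reagent.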

[2] = target: Gonadotropin-releasing hormone receptor (Homo sapiens) (UniProt P30968); assay: Human gonadotropin-releasing hormone receptor (GnRHR) small molecule agonists, calcium flux assay in GnRHR-HEK293 cells (AID 1920063); also: nearly all actives have a fitted effect of over 35% in size
Summary of the method: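 Calcium flux, agonist mode, human GnRHR stably integrated in HEK293; dye 1 h at 37 C before compound; Ex/Em=480/540 kinetic read, 3 min; 15 concentrations, triplicate.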

[3] = target: KiSS-1 receptor (Homo sapiens) (UniProt Q969F8); assay: Human kisspeptin (KISS1R) small molecule agonists, calcium flux assay in KISS1R-HEK293 cells (AID 1920064; active = well fitted curve in the direction sought with a large enough effect in the repeat runs; an effect the other way counts as inactive or inconclusive)
Summary of the method: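 Triplicate 15-concentration series were applied to dye-loaded human KISS1R HEK293 cells, and agonist-evoked calcium fluorescence was captured for 3 min.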

[4] = G protein-coupled receptor (GPCR) small molecule agonists, calcium flux assay: HEK293 wild type cell line counter screen (AID 1920065)
Summary of the method: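 Non-specific calcium responders were flagged by adding DMSO-dissolved compounds to dye-loaded cells and reading 480/540 nm fluorescence each second for 3 min; ATP served as positive control.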

[5] = p53 small molecule agonists, cell-based qHTS assay with human liver microsomes (AID 1963577);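 also: p53 response element beta-lactamase reporter cells with liver microsomes plus NADPH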
Summary of the method: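 Reporter activation was measured by LiveBLAzer fluorescence intensity in p53RE-bla cells, which had been exposed to compounds for 16 h at 37 C alongside 0.5 mg/mL human liver microsomes and 0.5 mg/mL NADPH (final concentrations).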

[6] = p53 small molecule agonists, cell-based qHTS assay with rat liver microsomes (AID 1963578)
Summary of the method: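 Compound in DMSO added to p53RE-bla cells 5 h post-plating; rat microsomes/NADPH 0.5 mg/mL final; 16 h, 37 C; LiveBLAzer 2 h RT.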

[7] = p53 small molecule agonists, cell-based qHTS assay with human liver microsomes: qHTS cell viability counter screen (AID 1963579); also: nearly all actives have a fitted effect of over 45% in size
Summary of the method: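 HLM-supplemented (0.5 mg/mL final) and NADPH-supplemented (0.5 mg/mL final) p53RE-bla cultures, 4,000 cells per well, were dosed with compounds in DMSO for 16 h at 37 C; luminescent ATP detection (CellTiter-Glo, 30 min, room temperature) quantified surviving cells.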

[8] = p53 small molecule agonists, cell-based qHTS assay with rat liver microsomes: qHTS cell viability counter screen (AID 1963580); also: nearly all actives have a fitted effect of over 45% in size
Summary of the method: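 Rat liver microsome (0.5 mg/mL final) and NADPH (0.5 mg/mL final) co-incubation with compounds for 16 h at 37 C on HCT-116 p53RE-bla cells; cytotoxicity taken from intracellular ATP luminescence.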

[9] = p53 small molecule agonists, cell-based qHTS assay: qHTS cell viability counter screen (AID 1963581); also: nearly all actives have a fitted effect of over 45% in size; also: potency is read from the fitted curve at half-maximal effect
Summary of the method: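 Multiplexed with the reporter read, a CellTiter-Glo step (30 min, room temperature) gauges ATP-based viability of HCT-116 p53RE-bla cells after 16 h compound incubation at 37 C.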

[10] = p53 small molecule agonists, cell-based qHTS assay (AID 1963582; active = well fitted activation curve with a large enough effect in the signal ratio in the repeat runs, not every such curve was filed as active; the % refers to the signal ratio)
Summary of the method: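 Beta-lactamase reporter cells (p53RE-bla) treated with compounds for 16 h at 37 C; FRET substrate, 2 h, room temperature; fluorescence intensity.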

[11] = target: 5-hydroxytryptamine receptor 2A (Homo sapiens) (UniProt P28223); assay: 5-hydroxytryptamine receptor 2A (HTR2A) small molecule antagonists, cell-based qHTS assay (AID 1963586); also: nearly all actives have a fitted effect of over 45% in size
Summary of the method: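 CHO cells stably expressing human HTR2A were plated for 18 h at 37 C, then loaded with calcium dye for 1 h. Compounds were preincubated 5 min at room temperature before DOI (4 nM solution) was added. Kinetic fluorescence was read for 3 min.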

[12] = target: 5-hydroxytryptamine receptor 2A (Homo sapiens) (UniProt P28223); assay: 5-hydroxytryptamine receptor 2A (HTR2A) small molecule agonists, cell-based qHTS assay (AID 1963587); also: nearly all actives have a fitted effect of over 30% in size; also: potency is read from the fitted curve at half-maximal effect
Summary of the method: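 Kinetic calcium-flux fluorescence (2 min, 1 sec intervals) after compound addition in agonist mode. HTR2A-CHO cells were cultured 18 h, then dye-loaded 1 h at 37 C.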

[13] = target: Muscarinic acetylcholine receptor M1 (Homo sapiens) (UniProt P11229); assay: Cholinergic receptor muscarinic 1 (CHRM1) small molecule antagonists, cell-based qHTS assay (AID 1963588); also: nearly all actives have a fitted effect of over 40% in size
Summary of the method: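 Compounds were tested at 15 concentrations in three independent runs. Dye-loaded CHRM1-CHO cells were exposed 5 min at room temperature before stimulation by acetylcholine added at 50nM. Intracellular calcium was read kinetically on FDSS for 3 min.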

[14] = target: Muscarinic acetylcholine receptor M1 (Homo sapiens) (UniProt P11229); assay: Cholinergic receptor muscarinic 1 (CHRM1) small molecule agonists, cell-based qHTS assay (AID 1963589); also: nearly all actives have a fitted effect of over 35% in size
Summary of the method: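 qHTS, 15-point titration, 3 independent runs: compounds pin-transferred onto dye-loaded CHRM1-CHO cells (human M1), calcium fluorescence followed every second to detect agonism.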

[15] = target: Beta-2 adrenergic receptor (Homo sapiens) (UniProt P07550); assay: Adrenergic beta2 receptor (ADRB2) small molecule antagonists, cell-based qHTS assay (AID 1963592); also: series mostly up to about 92 µM; nearly all actives have a fitted effect of over 50% in size
Summary of the method: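 Assay format: CHO-ADRB2 cells, 18-20hr seeding at 37C/5% CO2, then compound plus 1nM isoproterenol agonist mix for 0.5hr RT. Homogeneous time-resolved fluorescence cAMP detection after 1hr, expressed as 665/615 nm ratio.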

[16] = target: Beta-2 adrenergic receptor (Homo sapiens) (UniProt P07550); assay: Adrenergic beta2 receptor (ADRB2) small molecule agonists, cell-based qHTS assay (AID 1963593);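 also: CHO cells stably overexpressing human ADRB2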
Summary of the method: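 CHO cells stably over-expressing ADRB2 were plated overnight at 37C, then dosed with compounds plus a stimulation mix containing 100uM IBMX and 25uM Ro-20-1724 for 0.5hr at room temperature. cAMP was measured by HTRF competition, 1hr.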

[17] = target: D(2) dopamine receptor (Homo sapiens) (UniProt P14416); assay: Dopamine D2 receptor (DRD2) small molecule agonists, cell-based qHTS assay (AID 1963594); also: nearly all actives have a fitted effect of over 35% in size
Summary of the method: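 cAMP accumulation in DRD2-HEK293 cells measured by HTRF after 1 h detection; compounds added 10 min before NKH477 (200nM […]) forskolin-analogue stimulation, 30 min at room temperature, with Ro20-1724 present at 0.1 mM final.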

[18] = target: D(2) dopamine receptor (Homo sapiens) (UniProt P14416); assay: Dopamine D2 receptor (DRD2) small molecule antagonists, cell-based qHTS assay (AID 1963595; active = well fitted inhibition curve with a large enough effect in the signal ratio in the repeat runs, with a control signal flat; the % refers to the signal ratio)
Summary of the method: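 Cells were plated and grown for 24 h at 37 °C. Ro20-1724 (0.1 mM final) went in first, then compound for 10 min. NKH477 (200 nM) with quinpirole (12 nM) followed for 30 min at RT, then HTRF detection reagents for 1 h.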

[19] = cAMP Responsive Elements (CRE) small molecule agonists, cell-based qHTS assay (AID 1963590)
Summary of the method: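 Quantitative HTS for CRE agonists: HEK 293T CRE-bla cells, overnight plating, 3 h compound incubation at 37 C/5% CO2, then 2 h room-temperature LiveBLAzer B/G FRET substrate loading.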

[20] = cAMP Responsive Elements (CRE) small molecule antagonists, cell-based qHTS assay (AID 1963591; active = well fitted inhibition curve with a large enough effect in the signal ratio in the repeat runs, not every such curve was filed as active; the % refers to the signal ratio)
Summary of the method: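 Fluorescence intensity from cleaved LiveBLAzer B/G substrate (2 h, room temperature) quantified CRE-bla activity in HEK 293T cells exposed 3 h to compound with 0.25 uM final NKH477.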

Measured: Potency

Sequence of Gonadotropin-releasing hormone receptor (Homo sapiens) (P30968 whole entry, looked up): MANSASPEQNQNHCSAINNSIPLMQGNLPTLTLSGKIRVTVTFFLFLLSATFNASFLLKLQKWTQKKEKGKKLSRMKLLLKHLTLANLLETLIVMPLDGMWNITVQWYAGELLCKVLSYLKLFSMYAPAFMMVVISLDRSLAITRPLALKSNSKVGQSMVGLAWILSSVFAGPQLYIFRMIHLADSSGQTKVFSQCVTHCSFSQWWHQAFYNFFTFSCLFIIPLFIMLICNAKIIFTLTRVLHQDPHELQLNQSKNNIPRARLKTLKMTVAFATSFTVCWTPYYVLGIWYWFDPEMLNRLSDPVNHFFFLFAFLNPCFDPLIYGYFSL
Sequence of KiSS-1 receptor (Homo sapiens) (Q969F8 whole entry, looked up): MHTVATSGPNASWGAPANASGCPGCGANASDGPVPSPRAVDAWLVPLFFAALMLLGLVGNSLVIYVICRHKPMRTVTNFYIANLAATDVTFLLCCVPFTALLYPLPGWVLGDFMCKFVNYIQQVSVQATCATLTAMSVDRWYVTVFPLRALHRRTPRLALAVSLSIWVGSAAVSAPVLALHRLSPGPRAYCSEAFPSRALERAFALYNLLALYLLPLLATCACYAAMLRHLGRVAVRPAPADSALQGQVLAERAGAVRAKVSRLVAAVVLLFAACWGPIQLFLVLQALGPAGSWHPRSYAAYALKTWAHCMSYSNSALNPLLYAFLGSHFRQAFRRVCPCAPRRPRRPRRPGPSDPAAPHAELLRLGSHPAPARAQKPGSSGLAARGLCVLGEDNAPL
Sequence of Beta-2 adrenergic receptor (Homo sapiens) (P07550 whole entry, looked up): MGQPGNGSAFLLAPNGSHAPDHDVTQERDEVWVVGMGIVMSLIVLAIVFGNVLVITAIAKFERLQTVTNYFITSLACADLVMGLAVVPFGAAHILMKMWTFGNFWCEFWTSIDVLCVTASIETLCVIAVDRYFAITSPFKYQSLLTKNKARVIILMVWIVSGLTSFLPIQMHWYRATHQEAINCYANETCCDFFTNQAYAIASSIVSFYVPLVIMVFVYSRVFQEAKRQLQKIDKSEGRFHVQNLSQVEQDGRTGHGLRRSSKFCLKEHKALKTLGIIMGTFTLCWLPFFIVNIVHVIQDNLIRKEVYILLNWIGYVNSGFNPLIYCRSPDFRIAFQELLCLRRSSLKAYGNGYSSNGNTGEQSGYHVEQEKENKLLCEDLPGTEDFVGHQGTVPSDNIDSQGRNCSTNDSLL
Sequence of D(2) dopamine receptor (Homo sapiens) (P14416 whole entry, looked up): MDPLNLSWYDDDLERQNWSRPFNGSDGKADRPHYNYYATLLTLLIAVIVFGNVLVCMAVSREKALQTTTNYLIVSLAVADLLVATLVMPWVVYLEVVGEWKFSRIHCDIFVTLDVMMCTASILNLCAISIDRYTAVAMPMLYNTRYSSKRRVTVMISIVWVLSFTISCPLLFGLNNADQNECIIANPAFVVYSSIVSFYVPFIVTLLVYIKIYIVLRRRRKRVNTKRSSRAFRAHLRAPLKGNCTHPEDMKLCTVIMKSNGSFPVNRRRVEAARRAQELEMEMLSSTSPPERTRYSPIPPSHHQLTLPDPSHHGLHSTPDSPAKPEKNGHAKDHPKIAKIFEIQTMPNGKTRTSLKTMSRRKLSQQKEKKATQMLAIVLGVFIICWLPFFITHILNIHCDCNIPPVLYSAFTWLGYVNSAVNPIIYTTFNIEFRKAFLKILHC
Sequence of 5-hydroxytryptamine receptor 2A (Homo sapiens) (P28223 whole entry, looked up): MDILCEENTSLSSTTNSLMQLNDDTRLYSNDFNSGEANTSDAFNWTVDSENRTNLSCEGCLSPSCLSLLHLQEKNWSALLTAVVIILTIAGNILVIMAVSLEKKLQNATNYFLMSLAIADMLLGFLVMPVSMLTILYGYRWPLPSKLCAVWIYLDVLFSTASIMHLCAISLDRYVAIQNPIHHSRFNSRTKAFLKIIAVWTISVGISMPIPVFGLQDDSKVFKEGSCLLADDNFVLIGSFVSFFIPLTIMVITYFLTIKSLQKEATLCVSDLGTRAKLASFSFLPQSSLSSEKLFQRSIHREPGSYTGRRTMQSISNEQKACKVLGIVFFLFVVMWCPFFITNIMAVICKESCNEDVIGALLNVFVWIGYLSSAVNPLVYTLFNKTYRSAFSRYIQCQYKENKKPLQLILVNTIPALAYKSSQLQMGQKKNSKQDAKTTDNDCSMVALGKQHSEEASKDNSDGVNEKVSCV
Sequence of Muscarinic acetylcholine receptor M1 (Homo sapiens) (P11229 whole entry, looked up): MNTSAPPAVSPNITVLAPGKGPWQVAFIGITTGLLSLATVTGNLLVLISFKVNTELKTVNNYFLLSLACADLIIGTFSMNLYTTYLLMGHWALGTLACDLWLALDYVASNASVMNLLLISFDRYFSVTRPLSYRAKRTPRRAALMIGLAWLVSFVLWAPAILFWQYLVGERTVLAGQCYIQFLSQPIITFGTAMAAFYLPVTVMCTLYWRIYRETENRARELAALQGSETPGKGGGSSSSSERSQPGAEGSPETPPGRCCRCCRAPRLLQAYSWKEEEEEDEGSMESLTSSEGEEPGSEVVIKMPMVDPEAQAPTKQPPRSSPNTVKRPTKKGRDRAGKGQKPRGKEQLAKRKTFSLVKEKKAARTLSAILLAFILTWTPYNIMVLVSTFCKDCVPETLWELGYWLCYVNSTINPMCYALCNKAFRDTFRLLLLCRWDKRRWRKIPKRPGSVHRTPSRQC

O=c1c(C2CC(c3ccc(-c4ccc(Br)cc4)cc3)Cc3ccccc32)c(O)sc2ccccc12 (stereo not drawn)
active: [1] 29.8 µM | [9] 8.9 µM
inactive: [2] | [3] | [4] | [5] | [6] | [7] | [8] | [10] | [11] | [12] | [13] | [14] | [15] | [16] | [17] | [18]

Cn1sc(Cl)cc1=O
active: [12] 54.9 µM
inactive: [1] | [2] | [3] | [4] | [5] | [6] | [7] | [8] | [9] | [10] | [13] | [19] | [20] | [16] | [18]

O=C(NC(=O)c1c(F)cccc1F)Nc1ccc(Oc2ccc(C(F)(F)F)cc2Cl)cc1F
inactive: [1] | [2] | [3] | [4] | [5] | [6] | [7] | [9] | [12] | [13] | [14] | [15] | [16] | [17]

BrCC(Br)(Br)Br
inactive: [1] | [2] | [3] | [4] | [5] | [6] | [7] | [8] | [9] | [11] | [12] | [14] | [19] | [20] | [15] | [18]

CCOC(=O)/C=C(C)/C=C/C[C@@H](C)CCCC(C)C
inactive: [1] | [2] | [3] | [4] | [5] | [6] | [7] | [8] | [9] | [10] | [12] | [13] | [14] | [19] | [15] | [17] | [18]

COC1=CC(=O)O[C@@H](/C=C/c2ccccc2)C1
inactive: [1] | [2] | [3] | [4] | [5] | [6] | [7] | [8] | [9] | [10] | [11] | [12] | [13] | [14] | [15] | [17] | [18]
